Compound activity deposited in PubChem by several laboratories.
The full list was thinned out, with hits kept by preference.
RmlCD inh mix = mixture blocks RmlC and RmlD coupled enzyme activity; RmlC/RmlD coupled enzyme inhibition, 384-well mixture HTS; inhibition, % at 5.5 µM; 110,000 tested, 0.39% active; AID 1532; in the data active = inhibition above about 30%, passing the limit was not always enough
HIV RNase H inh-1 = blocks HIV-1 RNase H cleavage of RNA/DNA duplex; AID 565; RT-RNase H RNA/DNA duplex cleavage, fluorescence; inhibition, % at 10 µM; 65,000 tested, 1.9% active; in the data active = inhibition above about 50%
HIV RNase H inh-2 = confirmation of HIV-1 reverse transcriptase RNase H inhibitors; Recombinant RT RNase H, fluorescent RNA/DNA duplex cleavage; inhibition, % at 10 µM; 1,000 tested, 39% active; shares compounds with HIV RNase H inh-1; in the data active = inhibition above about 48%
* hit, by the source's call.

Screening CCOC(=O)CNc1c(-c2ccc(Cl)cc2)nc2cnccn12 returned HIV RNase H inh-1 -20.
For COc1ccc(CCNC(=O)c2ccc3nc(-c4ccco4)c(-c4ccco4)nc3c2)cc1OC the results were HIV RNase H inh-1 93* and HIV RNase H inh-2 0.
COc1cc(OC)c(C2CC(=O)N3CN(c4ccccc4)CSC3=C2C#N)cc1OC (centres undefined) was read as RmlCD inh mix -10 and HIV RNase H inh-1 33.
Screening CC(C)=CC1C=C(C)C(C)C2C(=O)NNC(=O)C12 (centres undefined) returned RmlCD inh mix 7.
For COc1cc(/C=C/C(=O)CC(=O)/C=C/c2ccc(O)c(OC)c2)ccc1O the results were RmlCD inh mix -2, HIV RNase H inh-1 83* and HIV RNase H inh-2 57*.
Screening COC(=O)CN1C(c2ccccc2)=Nc2ccc(Cl)cc2C1c1ccccc1 (centres undefined) returned RmlCD inh mix 3.
Screening CC(C)Sc1nc(-c2cccs2)nc2c1c(=O)n(C)c(=O)n2C returned RmlCD inh mix 8, HIV RNase H inh-1 74* and HIV RNase H inh-2 90*.
C=CCn1c(SCC(=O)NC(=O)NCc2ccco2)nc2sc(C)c(C)c2c1=O was read as RmlCD inh mix -8, HIV RNase H inh-1 92* and HIV RNase H inh-2 63*.
`COc1ccc(NC(=O)c2cc(-c3ccc(OC)c(OC)c3)on2)cc1OC` gave HIV RNase H inh-1 81* and HIV RNase H inh-2 32.
Screening COCCNC(=O)c1c(N)n(/N=C/c2cccs2)c2nc3ccccc3nc12 returned RmlCD inh mix -145 and HIV RNase H inh-1 -44.
`O=C(NC1CC1)C1=C[C@@H](c2ccc(Br)cc2)C[C@@H](OCc2ccc(CO)cc2)O1` gave RmlCD inh mix 6.
Screening COc1ccc(/C(O)=C2\C(=O)C(=O)N(c3cc(C)on3)C2c2ccccc2OC)cc1 (centres undefined) returned RmlCD inh mix 0 and HIV RNase H inh-1 8.
COc1cccc(C=Nc2ccc3c(c2)OCCO3)c1O was read as HIV RNase H inh-1 -2.
`CCOC(=O)c1cc(-c2ccc(C)cc2)n(CC(=O)NCc2ccco2)c1C` gave RmlCD inh mix -9, HIV RNase H inh-1 58* and HIV RNase H inh-2 31.
For Cc1cc(=O)[nH]c(S/C=C/c2ccccc2)n1 the results were RmlCD inh mix 4 and HIV RNase H inh-1 -4.
COC(=O)c1ccc2c(=O)n(CCC3=CCCCC3)c(SCC(=O)N3CCCC3)nc2c1 was read as HIV RNase H inh-1 16.
For CCOC(=O)c1cnn(-c2nc(C)nc3sc4c(c23)CCC4)c1N the results were HIV RNase H inh-1 -7.
For Clc1ccccc1-c1nn2c(COc3ccccc3)nnc2s1 the results were RmlCD inh mix -8 and HIV RNase H inh-1 -2.
`Cc1cc(C)c(NC(=O)Cn2c(=O)n(Cc3ccco3)c(=O)c3ccccc32)c(C)c1` gave RmlCD inh mix -10, HIV RNase H inh-1 69* and HIV RNase H inh-2 73*.
For N=c1c(C(=O)NCc2ccccc2)cc2c(=O)n3ccccc3nc2n1CCCN1CCOCC1 the results were HIV RNase H inh-1 -11.
For CCOC(=O)CCSc1nnc(-c2cccnc2)n1-c1ccccc1OC the results were RmlCD inh mix -18 and HIV RNase H inh-1 -13.
O=C(CSc1nc2ccccc2c(=O)[nH]1)Nc1ccc(S(=O)(=O)N2CCCC2)cc1 was read as RmlCD inh mix -11 and HIV RNase H inh-1 -12.
Screening Fc1cccc(Cl)c1CSc1nnc(COc2cccc3cccnc23)o1 returned RmlCD inh mix 145 and HIV RNase H inh-1 -53.
For COc1ccc(C2C(C#N)=C(N)N3C(=C2C#N)Sc2ccccc23)cc1 (centres undefined) the results were RmlCD inh mix -12, HIV RNase H inh-1 87* and HIV RNase H inh-2 60*.
O=C1C2ON(c3ccc(Br)cc3)C(c3cccnc3)C2C(=O)N1C1CCCCC1 (centres undefined) was read as HIV RNase H inh-1 64* and HIV RNase H inh-2 33.
For N#Cc1c(N)[nH]c(=S)c(C#N)c1-c1ccccc1 the results were RmlCD inh mix 4, HIV RNase H inh-1 82* and HIV RNase H inh-2 -5.
Screening c1coc(-c2nc3ccccc3nc2-c2ccco2)c1 returned RmlCD inh mix -10, HIV RNase H inh-1 67* and HIV RNase H inh-2 44.
Screening Cc1cc(/C=C(\C#N)C(=O)OCC(=O)NC(=O)NC(C)(C)C)c(C)n1CCC(C)C returned RmlCD inh mix 2.
Screening CCOc1ccc(C(=O)NCc2ccccn2)cc1 returned RmlCD inh mix -31 and HIV RNase H inh-1 1.
COC(=O)[C@H](Cc1ccccc1)NC(=O)NCc1cccs1 was read as RmlCD inh mix -10.
For CC1CN(S(=O)(=O)c2cccc(-c3cn4cccnc4n3)c2)CC(C)O1 (centres undefined) the results were HIV RNase H inh-1 0.
COC(=O)c1ccc(OCC(=O)c2ccccc2OC)cc1 was read as RmlCD inh mix 12.
CC1(c2nnc(-c3ccc(F)cc3)o2)CC(c2ccc([N+](=O)[O-])cc2)=NO1 (centres undefined) was read as RmlCD inh mix 3.
For CCCCN(CC)C(=O)Cn1c(=O)sc2ccccc21 the results were RmlCD inh mix -21.
For O=C(COc1ccccc1)n1nc(-c2ccc(Cl)cc2)nc1NCc1ccco1 the results were RmlCD inh mix -8 and HIV RNase H inh-1 6.
For COc1ccc(N2CCN(C(=O)CNC(=O)Cn3c(C)cc4ccccc4c3=O)CC2)cc1 the results were RmlCD inh mix 21 and HIV RNase H inh-1 -6.
For COc1cc(OC)c2ccc(=O)oc2c1C(CCN1CCN(c2ccccc2)CC1)c1ccc(N(C)C)cc1 (centres undefined) the results were RmlCD inh mix 17.
`C1=C(c2ccc(-c3ccccc3)cc2)Nc2ncnn2C1c1ccco1` (centres undefined) gave RmlCD inh mix 12, HIV RNase H inh-1 90* and HIV RNase H inh-2 52*.
Cc1onc(-c2ccccc2Cl)c1C(=O)Nc1ccccc1N1CCOCC1 was read as RmlCD inh mix -11.
Screening OCCN1CCN(C(=S)c2ccc(Cl)c(Cl)c2)CC1 returned RmlCD inh mix 5, HIV RNase H inh-1 93* and HIV RNase H inh-2 66*.
`O=C(Nc1cc(N2CCOCC2)ncn1)Nc1cccc2ccccc12` gave RmlCD inh mix -3 and HIV RNase H inh-1 -2.
O=C(O)C[C@H]1c2cc(C(F)(F)F)ccc2S(=O)(=O)N1C1CCN(Cc2ccccc2)CC1 was read as RmlCD inh mix -18.
C=C(C)CSc1nc2c(cc1C#N)CCC2 was read as RmlCD inh mix 7 and HIV RNase H inh-1 -51.
CN(C)C(=O)CSc1nnc(Cc2ccc([N+](=O)[O-])cc2)o1 was read as RmlCD inh mix 5.
For O=C(c1ccco1)N1CCN(C(=O)c2cc(-c3ccccn3)nc3ccc(Cl)cc23)CC1 the results were RmlCD inh mix -9, HIV RNase H inh-1 69* and HIV RNase H inh-2 1.
`Cc1ccc(S(=O)(=O)N2CCC(C(=O)N3CCC[C@H]3C(=O)NCc3ccco3)CC2)cc1` gave RmlCD inh mix 4 and HIV RNase H inh-1 -7.
Screening Cc1cc2oc(=O)cc(CN3CCC(C)CC3)c2cc1Cl returned RmlCD inh mix -21 and HIV RNase H inh-1 2.
CCCCCn1c(SCCCC)nc2c1c(=O)[nH]c(=O)n2C was read as RmlCD inh mix inconclusive, HIV RNase H inh-1 71* and HIV RNase H inh-2 61*.
Screening O=C(C1=C[C@H](c2ccccc2)C[C@H](OCc2ccc(CO)cc2)O1)N1CCOCC1 returned RmlCD inh mix 7.
